Data published in PubChem BioAssay AID1030 (National Center for Advancing Translational Sciences (NCATS), 2008).
About 16,000 (7.3%) of roughly 220,000 compounds were called active. Another 25% or so got no clear call; they are omitted. The call rests on the fitted dose curve; in most records, active means well fitted inhibition curve with a large enough effect (not every such curve was filed as active); inconclusive means small, poorly fitted or top-dose-only effect, or another doubt; inactive means no such curve, though single readings can be large or run the other way. This excerpt belongs to a sample that is enriched for actives.

The compounds below were run against Aldehyde dehydrogenase 1A1 (Homo sapiens) (UniProt P00352) (assay: qHTS Assay for Inhibitors of Aldehyde Dehydrogenase 1 (ALDH1A1)). Conditions: Purified ALDH1A1, NADH fluorescence, propionaldehyde substrate; series mostly up to 75.3 µM.
Potency means the concentration at half of the fitted maximal effect.

Chain of Aldehyde dehydrogenase 1A1 (Homo sapiens) (P00352 whole entry, looked up): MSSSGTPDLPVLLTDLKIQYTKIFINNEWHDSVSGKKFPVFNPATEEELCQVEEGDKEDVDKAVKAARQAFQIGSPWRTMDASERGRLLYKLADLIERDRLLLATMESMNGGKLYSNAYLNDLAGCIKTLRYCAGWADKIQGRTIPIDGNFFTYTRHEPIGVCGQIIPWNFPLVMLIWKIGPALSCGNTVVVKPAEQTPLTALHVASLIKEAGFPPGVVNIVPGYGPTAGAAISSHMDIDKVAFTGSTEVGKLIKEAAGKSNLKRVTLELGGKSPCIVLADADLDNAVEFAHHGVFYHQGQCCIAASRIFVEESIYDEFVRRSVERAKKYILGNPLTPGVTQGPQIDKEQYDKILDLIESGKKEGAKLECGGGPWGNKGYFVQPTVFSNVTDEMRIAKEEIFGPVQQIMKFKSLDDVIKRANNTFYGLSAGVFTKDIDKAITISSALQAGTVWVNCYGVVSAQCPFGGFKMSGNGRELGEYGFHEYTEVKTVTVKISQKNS

Potency, inactive:
COC(=O)CN1C(=O)C(O)=C(C(C)=O)C1c1ccc([N+](=O)[O-])cc1 (stereo not given)
NC1CCN(O)C1=O (stereo not given)
CCN1CCN(c2ccc(NC(=O)c3cnccn3)cc2)CC1
CC(NC(=O)CC1SC(N)=NC1=O)c1ccccc1 (stereo not given)
COc1cccc(C(=O)Nc2cccnc2)c1OC
COc1ccccc1CNC(=O)CNC(=O)c1cn(-c2ccccc2OC)c(=O)c2ccccc12
CCOC(=O)C1=NO[C@@]2(C=C(Br)C(=O)[C@H]3O[C@H]32)C1
O=C(NC1CCCC1)C(c1ccc(N2CCOCC2)cc1)N(C(=O)c1ccco1)c1ccccc1F (stereo not given)
Cc1[nH]c2ccccc2c1C(=O)COC(=O)C(C)C
Cc1cc(C)nc(NC(=O)C(C)N2C(=O)c3ccccc3C2=O)n1 (stereo not given)
CC1=NNC(=O)C1CCC(=O)N/N=C\c1ccc(Cl)c(Cl)c1 (stereo not given)
COC(=O)C1=C(N)Oc2c(oc(CO)cc2=O)C1c1c(F)cccc1Cl (stereo not given)
COC(=O)c1ccc(COC(=O)c2cnccn2)cc1
Cc1ccc(O)c(CNc2nc3ccccc3n2C)c1
Oc1c(C(c2ccccn2)N2CCOCC2)ccc2cccnc12 (stereo not given)
CC1CCN(C(=S)NC2CC3CCC2C3)CC1 (stereo not given)
O=C(NNC(=S)NCCCN1CCOCC1)c1ccncc1
COc1ccc(C2CC(c3cccs3)=NN2C(=O)CSc2nnc(N)s2)cc1OC (stereo not given)
C=CCC(CC=C)(C(N)=O)c1ccccc1
COc1ccc(C(c2nnnn2C2CCCCC2)N2CCN(c3ccccc3F)CC2)cc1 (stereo not given)
Cn1c(=O)[nH]c(=O)c2c1nc(N1CCN(CCO)CC1)n2CCSc1nc2ccccc2s1
CSc1ncccc1C(=O)Nc1nc2ccc(F)cc2s1
CC(Sc1nc2cc(Cl)ccc2s1)C(=O)Nc1ccc2c(c1)OCO2 (stereo not given)
Cc1nc2cnc(Nc3ccccc3)nc2n(C[C@H]2CCCO2)c1=O
CCc1n[nH]c(=S)n1/N=C/c1c[nH]c2ccc(Br)cc12
FC(F)(F)c1cccc(Cc2noc(CN3CCC(N4CCCCC4)CC3)n2)c1
COC(=O)C1(C(C)=O)CC2=CC[C@H]3C(=O)N(c4ccccc4)C(=O)[C@H]3[C@@H]2Cc2ccccc2[C@@H]1C[N+](=O)[O-] (stereo not given in full)
CCCCCCSc1nsc(N)n1
CC(C)(C)C(=O)CSc1nc2ccccc2o1
CCOC(=O)CCCN1CC(O)=C(c2nc3ccccc3s2)C1=N
CCCOc1ccccc1C1CC(=O)Nc2cc3c(cc21)OCO3 (stereo not given)
CSc1nc2nc(-c3cccc(C(F)(F)F)c3)ccn2n1
CN1CCN(C(=O)CCc2ncc(C(F)(F)F)cc2Cl)CC1
COCC(=O)Nc1nnc(COc2ccccc2)s1
COc1ccc(OCc2cn3c(C)cc(C)nc3n2)cc1
Cc1noc(C)c1CCC(=O)O
O=C(COC(=O)CNS(=O)(=O)c1ccccc1)NC12CC3CC(CC(C3)C1)C2
COc1ccc(OCc2ccc(-c3nc4ccccc4c(=O)n3N)o2)cc1
Cc1cc(Cl)ccc1OCc1nc(-c2ccncc2)no1
COCCNC(=O)c1ccccc1NS(=O)(=O)c1ccc(C)c([N+](=O)[O-])c1
COC(=O)C(CC(=O)Nc1cc(C)ccc1C)Nc1ccccc1OC (stereo not given)
CCCn1c(SCC(=O)N2CCc3ccccc32)nnc1-c1ccncc1
CC1CC(C)CN(CCC(=O)Nc2ccc3c(c2)CCC3)C1 (stereo not given)
CCOC(=O)N1CCN(CCC(=O)Nc2cc(OC)ccc2OC)CC1
Cc1c(CCOC(=O)c2cc([N+](=O)[O-])ccc2Cl)sc[n+]1CCCCS(=O)(=O)[O-]
COc1ccc(C2C(C(C)=O)=C(O)C(=O)N2Cc2cccnc2)cc1 (stereo not given)
CCc1nnc(NC(=O)c2sc3nc(C)cc(COC)c3c2N)s1
O=C(O)CCCCCNc1ncnc2ccc(Br)cc12
C/[N+]([O-])=C\c1ccc([N+](=O)[O-])o1
Cc1nn(CC#N)c(=O)n1N(C)c1ncc(C(F)(F)F)cc1Cl
CCC(=O)Nc1cccc(NC(=O)CSc2nnc(-c3ccc(NS(C)(=O)=O)cc3)n2C)c1
O=C(Nc1ccncc1)c1ccccc1[N+](=O)[O-]
COc1cc(NC(=O)c2cccnc2SC)cc(OC)c1
Cn1c(Cc2cccc3ccccc23)nnc1SCC(=O)N1CCN(c2cccc(Cl)c2)CC1
O=C(c1ccc(-n2cnnn2)cc1)N1CCN(C(c2ccccc2)c2ccccc2)CC1
CCN(C(=O)COC(=O)/C=C/c1nc2ccccc2s1)C1CCS(=O)(=O)C1 (stereo not given)
O=C(Oc1cccc(O)c1)C1CCCCC1
O=C(Nc1ccc(Cl)cc1)N1CCc2[nH]c3ccccc3c2C1
Cc1ccc(C2NC(C(=O)O)CS2)cc1 (stereo not given)
COc1ccc(-c2nc(-c3ccccc3)oc2Nc2ccc3ccccc3c2)cc1
CCOC(=O)C1(Cc2cccc(OC)c2)CCN(Cc2csc(C(C)=O)c2)CC1
CCN(CCn1cccn1)Cc1nc(-c2ccc(C(=O)OC)cc2)no1
CN(C)/C=C(/C(=O)c1ccc(F)cc1)S(=O)(=O)c1ccc(F)cc1
CC(C)CNC(=O)C(=O)Nc1ccc(N(C)C)cc1
Cc1ccc(CC2CC(=O)N(c3nc(C)cc(C)n3)C2=O)cc1 (stereo not given)
CC(CC(=O)O)C(=O)c1ccc(Cl)c([N+](=O)[O-])c1 (stereo not given)
Cc1ccc(Cl)cc1NC(=O)C1CCN(S(C)(=O)=O)CC1
CC(O)CNCCOc1cccc(Oc2ccccc2)c1 (stereo not given)
O=C(c1ccc(Cl)c(Cl)c1)N1CCCC1
COc1ccc(/C=N/NC(=O)C(C)N(c2ccc(OC)cc2)S(C)(=O)=O)cc1 (stereo not given)
Cc1ccc(NC(=S)NC2CCCC2)cc1
Cc1cc(C)n(-c2ccc(C(=O)O)cc2[N+](=O)[O-])n1
Cc1ccc(-c2cccc([C@H]3[C@@H]4C=CC[C@@H](C)[C@@H]4C(=O)N3Cc3ccccc3)c2)cc1
COc1cc(C(=O)N2C(=O)c3cccc(N)c3C2=O)cc(OC)c1OC
Cc1cccc(C)c1NC(=O)c1ccc(CN2CCc3ccccc3C2)cc1
CC(C)(C)CN1CCNC(=O)C1CC(=O)NC1Cc2ccccc2C1 (stereo not given)
COc1cc(C)c(Cl)cc1S(=O)(=O)n1ccnc1
Cn1c(-c2ccccc2)c[n+]2c1CCCCC2
CC1=C(C(=O)N(C)C)C(c2ccccc2OC(F)F)NC(=O)N1 (stereo not given)
O=C(O)c1cc(Cl)c(Cl)cc1C(=O)Nc1cccc2ncccc12
COc1ccccc1-c1nnc(SCC(=O)Nc2cc(C)on2)o1
COc1ccccc1-c1noc(CSc2nc(C)cc(=O)[nH]2)n1
Cc1cc(C)cc(OCC(=O)Nc2ccc(S(=O)(=O)Nc3ccccn3)cc2)c1
CCCCNc1nc2c(c(=O)n(C)c(=O)n2C)n1Cc1cccc(OC)c1
O=C(c1ccc(F)cc1)C1CCN(Cc2cn[nH]c2-c2ccccc2)CC1
N#Cc1ccc(OCc2nnc(-c3ccc([N+](=O)[O-])cc3)o2)cc1

Potency, active:
COc1cc(/C=N/Nc2ccc(C)cc2)cc(Br)c1O 25.1 µM
COc1ccc2[nH]c(C)c(CCN(Cc3cccs3)C(=S)Nc3ccccc3OC)c2c1 25.1 µM
CCOc1ccc(NC(=O)CC2C(=O)N(c3ccccc3)C(=O)N2CCOC)cc1 (stereo not given) 15.8 µM
COc1ccccc1C(c1nnnn1C(C)(C)C)N1CCN(Cc2ccccc2)CC1 (stereo not given) 20 µM
COc1cc(CN2CCN(Cc3ccc(C)cc3)CC2)c([N+](=O)[O-])cc1OC 17.8 µM
Cc1ccc(S(=O)(=O)N(CC(=O)N2CCc3ccccc3C2)c2cccc(Cl)c2)cc1 0.562 µM
CCOC(=O)C1=C(CN2CCc3ccccc32)NC(=O)NC1c1ccc(Cl)cc1 (stereo not given) 25.1 µM
COc1cccc(NC(=O)c2nn(C34CC5CC(CC(C5)C3)C4)cc2[N+](=O)[O-])c1 0.224 µM
COc1ccc(S(=O)(=O)N/N=C\c2ccc(OC)c(COc3ccc(C)cc3[N+](=O)[O-])c2)cc1 14.1 µM
CNC(=O)c1c(NC(NC(=O)c2ccco2)C(=O)c2ccc(Cl)cc2)sc2c1CCCC2 (stereo not given) 14.1 µM
CCCCCCC(=O)N(O)C1CC(=O)N(c2ccccc2)C1=O (stereo not given) 0.316 µM
O=C(c1cccs1)C1C(c2ccc(Br)cc2)NC(=S)NC1(O)C(F)(F)F (stereo not given) 3.16 µM
Cc1ccc(S(=O)(=O)N(C)C)cc1NC(=O)/C=C/c1cccs1 0.447 µM
O=C(N/N=C/C=C/c1ccco1)c1cccs1 2 µM
C=CCOC(=O)C1=C[C@@H](c2ccccc2)C[C@@H](OCc2ccc(CO)cc2)O1 10 µM
N#CC1=C(N)Oc2n[nH]c(CSc3ccccc3)c2C12C(=O)Nc1ccccc12 (stereo not given) 10 µM
CS(=O)(=O)N1CCN(C(=O)Cc2ccccc2)CC1 8.91 µM
Oc1c(C=Nc2cccc3nsnc23)ccc2ccccc12 2.82 µM
Cc1ccc(C2C3=C(Nc4[nH]n(-c5ccccc5)c(=O)c42)c2ccccc2C3=O)cc1 (stereo not given) 11.2 µM
C=CCN(CC=C)S(=O)(=O)c1ccc(C(=O)Nc2sc3c(c2C(N)=O)CCCCC3)cc1 3.16 µM
Cn1c(CC(=O)Nc2ccccc2)nnc1SCC(=O)c1ccccc1 7.08 µM
CN1CCN(CCCCOc2ccccc2-c2ccccc2)CC1 10 µM
Cc1coc2c(O)cc3c(c12)OC1(N2CCCCC2)C(=O)NCCCC31 (stereo not given) 20 µM
O=C(CS(=O)(=O)Cc1ccccc1)NCC1CCCO1 (stereo not given) 25.1 µM
